Measured values taken from PubChem BioAssay (NCATS).
Records with an inconclusive call do not appear. Activity calls are given as the source filed them. The call rests on the fitted dose curve; in most records, active means well fitted curve in the direction sought with a large enough effect; inconclusive means small, poorly fitted or top-dose-only effect, or another doubt; inactive means no such curve, though single readings can be large; an effect the other way counts as inactive or inconclusive.

Assays:
[1] = Quantitative High-Throughput drug screen in 47 multiple myeloma cell lines against the NCATS MIPE library collection: FR4_PLB cell viability assay (AID 1918924; further: nearly all actives have a fitted effect of over 35% in size)
Procedure, shortened: (§1)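 Relative luminescence from CellTiter-Glo served as the viability signal, referenced to DMSO-treated (100%) and cell-free medium (0%) controls. Treatment lasted 48 hours at 37C with 500 cells per well.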

[2] = Quantitative High-Throughput drug screen in 47 multiple myeloma cell lines against the NCATS MIPE library collection: Delta47_JCRB cell viability assay (AID 1918925; further: nearly all actives have a fitted effect of over 45% in size)
Procedure, shortened: as §1

[3] = Quantitative High-Throughput drug screen in 47 multiple myeloma cell lines against the NCATS MIPE library collection: EJM_DSMZ cell viability assay (AID 1918926; further: nearly all actives have a fitted effect of over 30% in size)
Procedure, shortened: as §1

[4] = Quantitative High-Throughput drug screen in 47 multiple myeloma cell lines against the NCATS MIPE library collection: AMO1_DSMZ cell viability assay (AID 1918927; further: nearly all actives have a fitted effect of over 30% in size)
Procedure, shortened: as §1

[5] = Quantitative High-Throughput drug screen in 47 multiple myeloma cell lines against the NCATS MIPE library collection: ARD_JJKsccE7 cell viability assay (AID 1918929)
Procedure, shortened: as §1

[6] = Quantitative High-Throughput drug screen in 47 multiple myeloma cell lines against the NCATS MIPE library collection: KHM11_PLB cell viability assay (AID 1918962); further: nearly all actives have a fitted effect of over 35% in size
Procedure, shortened: as §1

[7] = Quantitative High-Throughput drug screen in 47 multiple myeloma cell lines against the NCATS MIPE library collection: JIM3_ECACC cell viability assay (AID 1918963; further: nearly all actives have a fitted effect of over 35% in size)
Procedure, shortened: as §1

[8] = Quantitative High-Throughput drug screen in 47 multiple myeloma cell lines against the NCATS MIPE library collection: JIM1_ECACC cell viability assay (AID 1918964)
Procedure, shortened: as §1

[9] = Quantitative High-Throughput drug screen in 47 multiple myeloma cell lines against the NCATS MIPE library collection: JJN3_DSMZ cell viability assay (AID 1918966; further: nearly all actives have a fitted effect of over 50% in size)
Procedure, shortened: as §1

[10] = Quantitative High-Throughput drug screen in 47 multiple myeloma cell lines against the NCATS MIPE library collection: Karpas25_ECACC cell viability assay (AID 1918968; further: nearly all actives have a fitted effect of over 35% in size)
Procedure, shortened: as §1

[11] = Quantitative High-Throughput drug screen in 47 multiple myeloma cell lines against the NCATS MIPE library collection: KMS12BM_JCRB cell viability assay (AID 1918971); further: nearly all actives have a fitted effect of over 35% in size
Procedure, shortened: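 CellTiter-Glo luminescence (ATP) after 48 h compound exposure, 37C/5% CO2; 500 cells/well; MIPE 4.0 approved/investigational drugs pinned in; DMSO = 100%, media only = 0% viability.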

[12] = Quantitative High-Throughput drug screen in 47 multiple myeloma cell lines against the NCATS MIPE library collection: KMS12PE_JCRB cell viability assay (AID 1918972); further: nearly all actives have a fitted effect of over 30% in size
Procedure, shortened: as §1

[13] = Quantitative High-Throughput drug screen in 47 multiple myeloma cell lines against the NCATS MIPE library collection: KMS20_JCRB cell viability assay (AID 1918973); further: nearly all actives have a fitted effect of over 45% in size
Procedure, shortened: as §1

[14] = Quantitative High-Throughput drug screen in 47 multiple myeloma cell lines against the NCATS MIPE library collection: ARP1_JJKsccF8 cell viability assay (AID 1918928; further: nearly all actives have a fitted effect of over 40% in size)
Procedure, shortened: (§2)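 Cell viability inhibition in this qHTS is measured via ATP content (CellTiter-Glo) after 48 h drug exposure at 37 °C. Wells hold 500 cells; DMSO-treated wells define 100% and medium-only wells 0%.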

[15] = Quantitative High-Throughput drug screen in 47 multiple myeloma cell lines against the NCATS MIPE library collection: KMM1_JCRB cell viability assay (AID 1918960); further: nearly all actives have a fitted effect of over 30% in size
Procedure, shortened: as §2

[16] = Quantitative High-Throughput drug screen in 47 multiple myeloma cell lines against the NCATS MIPE library collection: Karpas417_ECACC cell viability assay (AID 1918961); conditions: Karpas417 myeloma viability, CellTiter-Glo ATP luminescence, 48 h; viability (% of DMSO): at 45.8 µM (top of the series)
Procedure, shortened: as §1

[17] = Quantitative High-Throughput drug screen in 47 multiple myeloma cell lines against the NCATS MIPE library collection: INA6_PLB cell viability assay (AID 1918965; further: nearly all actives have a fitted effect of over 55% in size)
Procedure, shortened: as §1

[18] = Quantitative High-Throughput drug screen in 47 multiple myeloma cell lines against the NCATS MIPE library collection: H1112_PLB cell viability assay (AID 1918967; further: nearly all actives have a fitted effect of over 30% in size)
Procedure, shortened: as §1

[19] = Quantitative High-Throughput drug screen in 47 multiple myeloma cell lines against the NCATS MIPE library collection: Karpas620_DSMZ cell viability assay (AID 1918959); further: nearly all actives have a fitted effect of over 30% in size
Procedure, shortened: as §1

[20] = Quantitative High-Throughput drug screen in 47 multiple myeloma cell lines against the NCATS MIPE library collection: KMS27_JCRB cell viability assay (AID 1918970); conditions: KMS27 myeloma cells, CellTiter-Glo ATP viability, 48 h; viability (% of DMSO): at 45.8 µM (top of the series); further: nearly all actives have a fitted effect of over 30% in size
Procedure, shortened: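 KMS27_JCRB myeloma cells, 500 per well, exposed 48 h at 37 C, 5% CO2 to MIPE 4.0 compounds. Viability from ATP by CellTiter-Glo luminescence, normalized to DMSO (100%) and medium-only (0%) wells.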
Potency means the concentration at half of the fitted maximal effect.

| SMILES | Potency [1] | Potency [2] | Potency [3] | Potency [4] | Potency [5] | Potency [6] | Potency [7] | Potency [8] | Potency [9] | Potency [10] | Potency [11] | Potency [12] | Potency [13] | Potency [14] | Potency [15] | Potency [16] | Potency [17] | Potency [18] | Potency [19] | Potency [20] |
| --- | --- | --- | --- | --- | --- | --- | --- | --- | --- | --- | --- | --- | --- | --- | --- | --- | --- | --- | --- | --- |
| CCOC(=O)N1CCN([N+]([O-])=NOc2cc(ON=[N+]([O-])N3CCN(C(=O)OCC)CC3)c([N+](=O)[O-])cc2[N+](=O)[O-])CC1 | 4.69 µM (active) | 4.69 µM (active) | 2.64 µM (active) | inactive | 0.0526 µM (active) | 6.62 µM (active) | 9.35 µM (active) | inactive | 2.96 µM (active) | 2.64 µM (active) | 5.26 µM (active) | inactive | 2.64 µM (active) |  |  |  |  |  |  |  |
| C[C@H]1O[C@@H](n2cc(F)c(=O)[nH]c2=O)[C@H](O)[C@H]1O | inactive | 14.8 µM (active) | inactive |  | 1.32 µM (active) |  | 11.8 µM (active) |  | inactive | 18.7 µM (active) | 16.6 µM (active) |  |  | inactive | 5.26 µM (active) | inactive | 13.2 µM (active) |  |  |  |
| Cc1csc(-c2nnc(Nc3ccc(Oc4ncccc4-c4ccnc(N)n4)cc3)c3ccccc23)c1 | 16.6 µM (active) | 23.5 µM (active) |  | 2.96 µM (active) | 23.5 µM (active) | 23.5 µM (active) |  |  | 18.7 µM (active) |  |  | 20.9 µM (active) |  | 5.26 µM (active) | 14.8 µM (active) |  |  |  |  |  |
| O=C1NC(=O)C(c2cnc3ccccn23)=C1c1cn2c3c(cccc13)CN(C(=O)N1CCOCC1)CC2 | 0.0053 µM (active) | 1.05 µM (active) | 0.187 µM (active) |  | 0.0042 µM (active) | 0.001 µM (active) |  |  |  | 0.001 µM (active) |  | 0.001 µM (active) | 3.72 µM (active) | 0.0066 µM (active) | 13.2 µM (active) |  | 0.001 µM (active) | 1.48 µM (active) |  |  |
| Cc1ccccc1-n1c(Cn2nc(-c3cccc(O)c3)c3c(N)ncnc32)nc2cccc(C)c2c1=O | 8.33 µM (active) | 2.96 µM (active) |  | 0.372 µM (active) | 1.05 µM (active) | 18.7 µM (active) | 3.72 µM (active) | 1.18 µM (active) |  | 2.64 µM (active) | 8.33 µM (active) | 0.935 µM (active) | 5.26 µM (active) | 3.32 µM (active) | 0.935 µM (active) | 4.18 µM (active) | 1.05 µM (active) | 2.64 µM (active) | 0.833 µM (active) | 0.469 µM (active) |
| O=c1[nH]c(=O)n([C@H]2C[C@@H](O)[C@@H](CO)O2)cc1C(F)(F)F | inactive | 5.26 µM (active) | 1.66 µM (active) |  |  |  | inactive |  | inactive | 10.5 µM (active) |  |  |  |  |  |  | 1.87 µM (active) | 5.26 µM (active) | inactive | 7.43 µM (active) |
| Cc1cnc(-c2cc(N3CCN(C(=O)CCS(C)(=O)=O)CC3)ncc2Cl)c(C)c1 | inactive | inactive | 0.0132 µM (active) |  | inactive |  | inactive |  | inactive |  |  |  |  | inactive |  |  | 18.7 µM (active) | inactive | inactive |  |
| CCC(c1ccc(O)cc1)C(CC)c1ccc(O)cc1 (centres undefined) | 5.26 µM (active) | 0.0026 µM (active) | 0.935 µM (active) |  | inactive |  | inactive |  |  |  |  | inactive |  |  | inactive |  | inactive |  | inactive |  |
| CCCCOCCOc1nc(-c2ccc(C(=O)O)c(F)c2)sc1C | inactive | inactive | inactive | inactive |  |  | 0.372 µM (active) |  |  |  |  | inactive |  |  | inactive | inactive |  | inactive | inactive | inactive |
| CN(C)S(=O)(=O)c1ccc2c(c1)C(=Cc1cc3c([nH]1)CCCC3)C(=O)N2 | 2.35 µM (active) | 2.96 µM (active) | 4.69 µM (active) |  | 8.33 µM (active) |  | 11.8 µM (active) |  | 4.69 µM (active) | 16.6 µM (active) |  |  | 10.5 µM (active) |  | inactive | 1.32 µM (active) | 3.72 µM (active) |  | 1.87 µM (active) | 3.32 µM (active) |
| Cc1cn([C@@H]2C[C@@H](O)[C@H](CO)O2)c(=O)[nH]c1=O | inactive | inactive | inactive | inactive |  | inactive | inactive | inactive | inactive | inactive |  | inactive |  |  | inactive | inactive | 0.0166 µM (active) | inactive | inactive | inactive |
| Cc1cnc(Nc2cccc(CN3CCOCC3)c2)nc1Nc1cccc(S(=O)(=O)NC(C)(C)C)c1 | 14.8 µM (active) | 4.18 µM (active) | 10.5 µM (active) |  |  | 13.2 µM (active) | 2.96 µM (active) |  | 5.9 µM (active) | 3.72 µM (active) | 5.26 µM (active) |  |  | 5.26 µM (active) |  | 0.662 µM (active) | 0.469 µM (active) |  | 4.69 µM (active) |  |
| Cc1ccc(NC(=O)c2ccc(CN3CCN(C)CC3)cc2)cc1Nc1nc(-c2cccnc2)cs1 | 20.9 µM (active) | 6.62 µM (active) |  | 18.7 µM (active) | 23.5 µM (active) | 7.43 µM (active) | 14.8 µM (active) |  | 16.6 µM (active) | 5.9 µM (active) | 23.5 µM (active) | 18.7 µM (active) |  | 23.5 µM (active) | 16.6 µM (active) |  | 5.26 µM (active) |  |  | 20.9 µM (active) |
